About 980 (1.5%) of roughly 65,000 compounds were called active.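 Rule for the calls: active = activation above the mean of all tested compounds plus 3 SD (cut at about 49% in these data); inactive = the rest.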 For the sample, actives were picked, then their nearest neighbours and some compounds at random.

Sequence of Nuclear receptor ROR-alpha (Homo sapiens) (P35398 whole entry, looked up, the tested form may be a part): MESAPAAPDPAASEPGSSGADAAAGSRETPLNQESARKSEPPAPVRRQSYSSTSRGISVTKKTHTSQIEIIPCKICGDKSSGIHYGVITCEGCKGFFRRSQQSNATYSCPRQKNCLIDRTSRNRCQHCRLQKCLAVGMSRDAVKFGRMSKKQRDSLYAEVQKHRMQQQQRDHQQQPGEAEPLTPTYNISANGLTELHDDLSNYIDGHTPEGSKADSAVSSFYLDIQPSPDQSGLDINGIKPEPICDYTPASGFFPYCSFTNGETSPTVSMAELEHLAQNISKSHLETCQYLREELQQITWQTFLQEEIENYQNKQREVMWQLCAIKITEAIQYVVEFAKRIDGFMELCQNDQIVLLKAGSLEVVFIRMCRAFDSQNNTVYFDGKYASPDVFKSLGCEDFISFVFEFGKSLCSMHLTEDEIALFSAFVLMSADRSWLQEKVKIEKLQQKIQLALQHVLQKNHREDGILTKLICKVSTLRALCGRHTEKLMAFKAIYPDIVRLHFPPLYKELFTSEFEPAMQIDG

The assay addresses Nuclear receptor ROR-alpha (Homo sapiens) (UniProt P35398). Briefly: RORA ligand-binding domain transcriptional activation – cell-based, luminescence, primary screen (AID 560).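 Note: 0% = DMSO-treated RORA cells and 100% = added signal equal to DMSO minus mock-transfected cells.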 Particulars: CHO-K1 Gal4-RORA LBD luciferase reporter, at 10 µM, hits give high values, percent increase over mock-subtracted basal signal. On the technique in general: In a reporter assay the amount or activity of a reporter protein is the signal.
`Cc1ccc(CN2C(=O)CCC2C(=O)NCCCN2CCCCC2C)cc1` (stereo unspecified): the activation was 13.7% (inactive).

As for `Fc1c(F)c(C(F)(F)F)c(F)c(F)c1N1CCN(c2ccc3nnc(C(F)(F)F)n3n2)CC1`, the activation is -6.8% (inactive).

Turning to `O=C(c1cccs1)N1CCN(C(=O)N2CCOCC2)CC1`, the activation is 8.8% (inactive).

Regarding `O=C(Nc1ccc(Cl)cc1)c1ccsn1`, the activation is 59.5% (active).

Take `COCCCNC(=O)Cn1cc(C(=O)C2CC2)c2ccccc21`: the activation was 7.7% (inactive).

Consider `CCOC(=O)NCc1ccc2c(c1)OCO2`, for which the activation was -14.5% (inactive).

Turning to `CCN1C(=O)/C(=C2\SC(N3CCCCC3)=NC2=O)c2ccccc21`, the activation is 84.9% (active).

Take `Cc1ccnc(NC(=O)c2ccc(NC(=O)c3ccco3)cc2)c1`: the activation is 29.2% (inactive).

On to `COC(=O)C1=C(C)Nc2ncnn2C1c1ccco1` (stereo unspecified), for which the activation is -4.4% (inactive).

Consider `COc1ccc(C(=O)Nc2ccc3c(c2)OCO3)cc1OC`, for which the activation is 69.8% (active).

Take `CC(C)(C)c1ccc(C(=O)CSc2ncn[nH]2)cc1`: the activation is 54.2% (active).

For the compound `Cc1c(NC(=O)c2coc(=O)c(Br)c2)c(=O)n(-c2ccccc2)n1C`, the activation is -0.3% (inactive).

Regarding `O=C(Nc1cccc(Cl)c1)OCc1ccccn1`, the activation is 69.9% (active).

Turning to `O=C(NCc1ccccn1)Nc1ccc(F)cc1`, the activation is 28.4% (inactive).

Consider `O=C(c1cc(-c2cccs2)on1)N1CCCCC1`, for which the activation is 63.4% (active).

On to `O=C(CS(=O)(=O)Cc1ccccc1)NCC1CCCO1` (stereo unspecified), for which the activation is 11.4% (inactive).

Take `COc1ccc(-n2ncc3c(N4CCc5ccccc54)ncnc32)cc1`: the activation was 50.3% (active).

For the compound `COCCNC(=O)CN1C(=O)CSc2ncccc21`, the activation was 18.9% (inactive).

Take `O=C(Cn1cc2c(n1)CCCCC2)NCCN1CCOCC1`: the activation was -13.6% (inactive).

For the compound `Cc1nnc(SCC(=O)Nn2cnnc2)s1`, the activation is 2.5% (inactive).

For the compound `CCCCOc1ccc(NC(=O)CSCC(=O)OCC)cc1`, the activation was -11.3% (inactive).

`O=C(c1cc(-c2ccccc2O)on1)N1CCCC1`: the activation was 18.2% (inactive).

As for `CCC(=O)Oc1cccc(C(=O)Nc2ccc(-c3nnc(-c4ccco4)o3)cc2)c1`, the activation is 112% (active).

For the compound `COc1ccc(C2C(C(=O)Nc3ccccc3OC)=C(C)Nc3nnnn32)c(OC)c1` (stereo unspecified), the activation is 7.2% (inactive).

Consider `COc1cccc(C(=O)c2cc3ccc(O)cc3oc2=O)c1`, for which the activation was 0.2% (inactive).

Take `CCOC(=O)c1c(C)c(C(=O)NCCc2ccc(S(N)(=O)=O)cc2)c(C)n1CC`: the activation is 17.3% (inactive).

In the case of `Cc1noc(NS(=O)(=O)c2ccc(NC(=O)C34CCC(CC3)C4)cc2)c1C`, the activation was 11.6% (inactive).

As to `CCOC(=O)c1c(NC(=O)c2ccc(Br)o2)sc2c1CCCC2`, the activation is 10.7% (inactive).

With `Cn1c(=O)n(C)c2cc(C(=O)Nc3ccc4c(c3)OCO4)ccc21`, the activation was 19.1% (inactive).

Turning to `Cc1cccc(NC(=O)c2ccccc2NC(=O)C(C)(C)C)n1`, the activation was 17.7% (inactive).

On to `COc1ccc(OCCCON2C(=O)c3ccccc3C2=O)cc1`, for which the activation is -11.1% (inactive).

On to `COc1ccccc1-c1cc(C(=O)N2CCCCC2)no1`, for which the activation was 56.5% (active).

Take `CC(C)OC(=O)c1sc2nc3c(cc2c1N)C(=O)CCC3`: the activation is 47.6% (inactive).

`CC(=O)c1nc(N2C(=O)C3CC=C(C)CC3C2=O)sc1C` (stereo unspecified): the activation is 1.8% (inactive).

For `Cn1c(SCc2c(F)cccc2Cl)nnc1-c1cnccn1`, the activation was 62.8% (active).

In the case of `COc1cccc2sc(Nc3nc(C)c(C(C)=O)s3)nc12`, the activation is 39.6% (inactive).

Turning to `CC(=O)Nc1cccc(NC(=O)c2c(-c3ccccc3)noc2C)c1`, the activation was -6.7% (inactive).

For `O=C(CSc1nnc(-c2cccs2)n1-c1ccccc1)NCc1ccco1`, the activation was 11.1% (inactive).

Regarding `COc1ccccc1NC(=O)c1ccc(C)s1`, the activation was 48.9% (active).

Take `CCOc1ccccc1NC(=O)Nc1cc(OC)ccc1OC`: the activation was -19.1% (inactive).

With `Clc1ccc(Nc2nc(-c3cccs3)cs2)nc1`, the activation is 41.7% (inactive).

As for `Cn1c(COc2ccc(Cl)cc2)nc2ccccc2c1=O`, the activation was 7.3% (inactive).

`COC(=O)C(C)Sc1ccc2nnc(-c3cccc(F)c3)n2n1` (stereo unspecified): the activation was -8% (inactive).

As to `O=C(Nc1ccc(-c2nnc(-c3ccccc3)o2)cc1)c1ccc(Br)o1`, the activation was 9.1% (inactive).

For the compound `CCOc1ccc(Nc2oc(Cc3ccccc3)nc2C#N)cc1`, the activation is 25.8% (inactive).

With `C[N+]1(CCNC(=O)/C=N/O)CCCCC1`, the activation is -28.3% (inactive).

As to `Cn1c(SCC(=O)OC2CCCCC2)nnc1-c1ccc(S(=O)(=O)N2CCCC2)cc1`, the activation is -7.4% (inactive).

For the compound `O=c1oc2cc(O)ccc2cc1-c1ccc(F)cc1`, the activation was 61.8% (active).

Regarding `O=C(NC12CC3CC(CC(C3)C1)C2)N1CCCC(CO)C1` (stereo unspecified), the activation was -9.5% (inactive).

With `Cc1cccc(-c2noc(-c3ccc(F)cc3)n2)c1`, the activation is 31% (inactive).

In the case of `CCn1cc(NC(=O)Nc2ccc(OC)c(OC)c2)c(C(N)=O)n1`, the activation is 4.9% (inactive).

`Cc1cc(NC(=O)c2cnn3cccnc23)n(-c2ccccc2)n1`: the activation was 10% (inactive).

For `Nc1c(C(=O)NCc2ccccc2)nnn1Cc1cccc(Cl)c1`, the activation is 9.8% (inactive).

As for `CCN(CC)S(=O)(=O)c1cccc(C(=O)Nc2ccccc2)c1`, the activation is 2.7% (inactive).

For `O=C(Nc1nn(Cc2ccccc2F)cc1Br)c1cccs1`, the activation is -5.3% (inactive).

For `O=S(=O)(NCc1ccccn1)c1ccc(Br)s1`, the activation is -0.5% (inactive).

Take `N#Cc1nc(Cc2ccccc2)oc1NCCc1ccccc1`: the activation was 54.1% (active).

Regarding `c1ccc2c(c1)OCC(CNc1ncnc3nc[nH]c13)O2` (stereo unspecified), the activation is 20.1% (inactive).

For the compound `Cc1ccc(OCC(=O)Nc2ccc(-c3nnc(-c4ccco4)o3)cc2)cc1`, the activation is 20.8% (inactive).

For `CCc1c(C)sc(NC(=O)OC)c1C(=O)N1CCOCC1`, the activation is -6.7% (inactive).

In the case of `O=C(Nc1ccc(-c2nnc(-c3ccccc3)o2)cc1)C1CCCO1` (stereo unspecified), the activation was 32.9% (inactive).

As to `CC(Cc1cccs1)NC(=O)NC1CCCCC1` (stereo unspecified), the activation is 31.7% (inactive).

On to `O=C(O)C1CCCCC1C(=O)Nc1ccc(Cl)cc1` (stereo unspecified), for which the activation is -6.2% (inactive).

Consider `O=C(NCCN1CCOCC1)[C@H](Cc1ccccc1)N1C(=O)c2ccccc2C1=O`, for which the activation is 3.1% (inactive).

Regarding `Oc1ccc(Cl)cc1/C=N/c1nc2ccccc2[nH]1`, the activation was 51.7% (active).

On to `Cn1nnc(NC(=O)CSc2ncn[nH]2)n1`, for which the activation is -7.4% (inactive).

Regarding `Cc1ccc(Cc2nc(-c3cccc(C)c3)no2)cc1`, the activation was 51.5% (active).

Regarding `CCN1C(=O)/C(=C2/Sc3ccccc3N2CCCS(=O)(=O)O)SC1=S`, the activation is -2.8% (inactive).

Turning to `CCOc1cc(S(=O)(=O)NCc2ccc3c(c2)OCO3)ccc1F`, the activation is -24.1% (inactive).

Take `c1ccc2[nH]c(-c3nc4ccccc4[nH]3)nc2c1`: the activation is 14.8% (inactive).

Regarding `CCCn1c(=O)c(-c2ccccc2)c(O)c2ccccc21`, the activation is 5.6% (inactive).

`CCOC(=O)c1nc(-c2ccc3c(c2)OCO3)[nH]c1C`: the activation is 66.7% (active).

On to `CC(=O)N1CSCC1C(=O)O` (stereo unspecified), for which the activation is 15.8% (inactive).

As to `O=C1C(C=NCC2CCCO2)=C(O)c2ccccc21` (stereo unspecified), the activation is 48.7% (active).

`O=C(COC(=O)C12CC3CC(CC(C3)C1)C2)NCc1ccco1`: the activation was -21.1% (inactive).

As for `COC(=O)c1sc(NC(=O)c2ccc(OC)cc2OC)nc1C`, the activation was -38.1% (inactive).

Take `Cc1cccc(NC(=O)c2ccc3ccccc3n2)n1`: the activation is 83% (active).

Consider `CCn1cc(C(=O)NCC2CCCO2)c(=O)c2cc(S(=O)(=O)N3CCCCC3)ccc21` (stereo unspecified), for which the activation was -5.2% (inactive).

For the compound `CCS(=O)(=O)N1CCC(C(=O)N2CCN(c3ccccc3)CC2)CC1`, the activation was -6.6% (inactive).

Take `COc1cc(-c2nc(-c3ccncc3)no2)cc(OC)c1OC`: the activation was 5.3% (inactive).

For `c1ccc(-n2ncc3c(N4CCCC4)ncnc32)cc1`, the activation is -23.2% (inactive).

As for `C=C(C)CSc1nc(N)c2c3c(sc2n1)CCC3`, the activation was 56.2% (active).

Regarding `CCN1C(=O)/C(=C\N2CCN(c3ccccc3)CC2)SC1=S`, the activation was -18% (inactive).

As to `O=C(NCCCNC(=O)NC1CCCCC1)NC1CCCCC1`, the activation was -10.6% (inactive).

On to `CCN(CC)C(=O)CSc1nnc(-c2cnccn2)n1-c1ccc(C)cc1`, for which the activation was 12% (inactive).

With `COC(=O)c1cc(C(=O)OC)cc(N2C(=O)CC(N3CCN(c4ccccc4)CC3)C2=O)c1` (stereo unspecified), the activation is 15.5% (inactive).

Regarding `CCCC(=O)N=c1sc2cccc(F)c2n1C`, the activation is 5.7% (inactive).

`Cc1cc(C)c2c(c1)cc(C)c1nnc(SCC(=O)Nc3cc(C)on3)n12`: the activation was 44.5% (inactive).

With `Cc1cc(C(=O)OCC(=O)NCc2ccco2)c(C)n1-c1ccccc1`, the activation is 61.4% (active).

Consider `O=C(Nc1ccc(Cl)cn1)Nc1cccs1`, for which the activation was 42.6% (inactive).

In the case of `CCS(=O)(=O)n1nc(-c2ccccc2)nc1SCc1ccccc1`, the activation is 32.6% (inactive).

In the case of `CCOc1cc(C(=O)Nc2ncccn2)cc(OCC)c1OCC`, the activation was -3.1% (inactive).

Turning to `CCCS(=O)(=O)N1CCN(C(=O)c2cccs2)CC1`, the activation was -4.5% (inactive).

`O=C(CSc1nnc(-c2cnccn2)n1Cc1ccco1)c1ccc(Cl)c(Cl)c1`: the activation was 1.4% (inactive).

As to `O=C(NCc1cn2ccsc2n1)Nc1ccc(Cl)cc1`, the activation was 10.4% (inactive).

`COc1ccc(-c2cc3ccc(OCc4nn[nH]n4)cc3oc2=O)cc1`: the activation is -23.3% (inactive).

On to `Cn1c(=O)n(CCc2ccccc2)c(=O)c2c1nc1n2CCCN1c1ccccc1`, for which the activation is 8.2% (inactive).

As for `COc1cc(OC)c(C(=O)NC2CCCCCC2)cc1OC`, the activation is -17% (inactive).

Take `O=C(O)CSCc1nc2ccccc2s1`: the activation is 18.2% (inactive).

`COc1ccc(C(=O)Nc2nncs2)c(OC)c1`: the activation is 62.9% (active).

For the compound `COc1ccc(C)c2sc(=NC(=O)c3ccc(C#N)cc3)n(C)c12`, the activation was 84.6% (active).

Regarding `CCn1c(CSc2ncccn2)nnc1SCC(=O)N1c2ccccc2CC1C` (stereo unspecified), the activation was -7.8% (inactive).

Consider `CC(=O)CSc1nnc(CSc2ncccn2)n1C1CCCCC1`, for which the activation is -9.7% (inactive).

On to `N#Cc1nc(COc2ccc(-c3ccccc3)cc2)oc1NCc1cccnc1`, for which the activation was -0.3% (inactive).

For `Cc1ccsc1-c1nc(CSCC(=O)NCCN2CCCC2)c(C)o1`, the activation was 4.3% (inactive).

As to `C=CCn1c(=S)[nH]c2nc3c(cc2c1=O)COC(C)(C)C3`, the activation is -9.2% (inactive).

The record behind these values is PubChem BioAssay AID560 (The Scripps Research Institute Molecular Screening Center, 2006).
